The results in this text go back to PubChem BioAssay (NCATS).

Inconclusive results are not listed. Active and inactive are the calls of the source. Calls come from the whole dose curve; as a rule, active = well fitted inhibition curve with a large enough effect; inconclusive = small, poorly fitted or top-dose-only effect; inactive = flat fitted curve, though single readings scatter.

Assay [1] can be described thus: qHTS for identification of novel therapeutic agents for treatment of microphthalmiaassociated transcription factor (MiT) renal cell carcinoma (RCC) (AID 1963991). As to conditions: CellTiter-Glo, 48 h, stronger effect = lower value. The procedure, abridged:
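Three TFE3-fusion RCC cell lines (UOK109, UOK124, UOK145), 500 cells/well, were exposed to the 1912-compound MIPE 4.0 library for 48 hours at 37 C. Viability was read by CellTiter-Glo luminescence, normalised to DMSO (100%) and empty wells (0%), with 11-concentration curve fits.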
On the technique in general: Quantitative high-throughput screening tests each substance at several concentrations.

Assay [2] in a line: qHTS profiling for inhibitors of Plasmodium falciparum proliferation (AID 504749).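 For activity, negative = inhibition: 0% = DMSO vehicle and full inhibition = artemisinin control.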 Note: nearly all actives have a fitted effect of over 60% in size. Note: potency is the fitted concentration of half-maximal effect. Particulars: P. falciparum in erythrocytes, SYBR Green DNA, 72 h. The procedure, abridged: (§1)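 Three-day growth assay of blood-stage parasites in erythrocytes (0.3% parasitemia, 2.5% hematocrit) at 37 C, 5% CO2, quantified by SYBR Green DNA staining after overnight detergent lysis.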
Assay [3] deals with 3D7. The assay is described as above. Particulars: P. falciparum in erythrocytes, SYBR Green DNA, 72 h; series mostly up to 28.7 µM. The procedure, abridged:
as §1

For assay [4], the system named is 7G8. The assay is described as above. Particulars: P. falciparum in erythrocytes, SYBR Green DNA, 72 h; series mostly up to 28.7 µM. The method in brief:
as §1

In assay [5] the test system is AA1029. The assay is described as above. Particulars: P. falciparum in erythrocytes, SYBR Green DNA, 72 h; series mostly up to 28.7 µM. The method in brief: as §1
Assay [6] concerns ATS189. The assay is described as above. Particulars: P. falciparum in erythrocytes, SYBR Green DNA, 72 h; series mostly up to 28.7 µM. The method in brief:
as §1

The test system of assay [7] is ATS95. The description is as above. As to conditions: P. falciparum in erythrocytes, SYBR Green DNA, 72 h; series mostly up to 28.7 µM. The procedure, abridged: as §1
Assay [8] deals with C2A. The assay is described as above. Particulars: P. falciparum in erythrocytes, SYBR Green DNA, 72 h; series mostly up to 28.7 µM. The method in brief:
as §1

In assay [9] the test system is CP185. Described as above. As to conditions: P. falciparum in erythrocytes, SYBR Green DNA, 72 h; series mostly up to 28.7 µM. The method in brief:
as §1

The subject of assay [10] is CP191. The assay is described as above. As to conditions: P. falciparum in erythrocytes, SYBR Green DNA, 72 h; series mostly up to 28.7 µM. The method in brief:
as §1

The test system of assay [11] is CP192. The assay is described as above. As to conditions: P. falciparum in erythrocytes, SYBR Green DNA, 72 h; series mostly up to 28.7 µM. The procedure, abridged:
as §1

Assay [12] relates to CP194. Described as above. Particulars: P. falciparum in erythrocytes, SYBR Green DNA, 72 h; series mostly up to 28.7 µM. The method in brief: as §1
Assay [13] has as its system CP201. Described as above. As to conditions: P. falciparum in erythrocytes, SYBR Green DNA, 72 h; series mostly up to 28.7 µM. The procedure, abridged: as §1
The test system of assay [14] is CP203. Described as above. Particulars: P. falciparum in erythrocytes, SYBR Green DNA, 72 h; series mostly up to 28.7 µM. The procedure, abridged:
as §1

Assay [15] has as its system CP211. The assay is described as above. As to conditions: P. falciparum in erythrocytes, SYBR Green DNA, 72 h; series mostly up to 28.7 µM. The method in brief:
as §1

Assay [16] concerns CP215. Described as above. Particulars: P. falciparum in erythrocytes, SYBR Green DNA, 72 h; series mostly up to 28.7 µM. The procedure, abridged:
as §1

In assay [17] the test system is CP217. The assay is described as above. As to conditions: P. falciparum in erythrocytes, SYBR Green DNA, 72 h; series mostly up to 28.7 µM. The method in brief: as §1
The test system of assay [18] is CP237. The description is as above. Particulars: P. falciparum in erythrocytes, SYBR Green DNA, 72 h; series mostly up to 28.7 µM. The method in brief:
as §1

Assay [19] has as its system CP238. Described as above. As to conditions: P. falciparum in erythrocytes, SYBR Green DNA, 72 h; series mostly up to 28.7 µM. The procedure, abridged: as §1
Assay [20] relates to AS120. Described as above. As to conditions: P. falciparum in erythrocytes, SYBR Green DNA, 72 h; series mostly up to 28.7 µM. The procedure, abridged:
as §1

Where [21] appears, read: TFE3-RCC UOK109 viability, measured here: UOK109 Z-AUC.
Where [22] appears, read: TFE3-RCC viability, measured here: UOK124 Z-AUC.
Where [23] appears, read: TFE3-RCC viability, measured here: UOK145 Z-AUC.
Where [24] appears, read: at 28.7 µM (top of the series), parasite line A.
The mark [25] stands for this setting: at 28.7 µM (top of the series), parasite line B.

On to `Nc1cc(C(Cl)=C(Cl)Cl)c(S(N)(=O)=O)cc1S(N)(=O)=O`, for which the values for the z-score in [1] (setting [21]), in assay [1] (setting [22]) and in assay [1] (setting [23]) were 1.83, 0.22 and 0.781, respectively. The activity, negative = inhibition is -2.96% (inactive) in assay [2] (at 12.8 µM (top of the series), parasite line A) and 1.59% (inactive) in assay [2] (at 12.8 µM (top of the series), parasite line B). Moreover, the Potency result in assay [3], in assay [4], in [5], in assay [6], in [7] and in [8] was “inactive” throughout. The Potency result in assay [9], in assay [10], in assay [11], in assay [12], in [13] and in assay [14] was “inactive” each time. In addition, the Potency result in assay [15], in assay [16], in assay [17], in [18] and in [19] was “inactive” throughout.
With `O=C(O)CCNC(=O)c1ccc(N=Nc2ccc(O)c(C(=O)O)c2)cc1`, the figures for the z-score in assay [1] (setting [21]), in [1] (setting [22]) and in [1] (setting [23]) were 1.03, 0.51 and 0.488, respectively. Moreover, the activity, negative = inhibition is 4.07% (inactive) in assay [2] (setting [24]) and 9.54% (inactive) in assay [2] (setting [25]). The Potency entry in [3], in [4], in [5], in assay [20], in assay [6] and in [7] was “inactive” each time. In addition, the Potency result in assay [8], in assay [9], in [10], in [11], in [12] and in [13] was “inactive” in each case. Further, the Potency entry in [14], in assay [15], in [16], in [17], in [18] and in assay [19] was “inactive” in each case.
Regarding `C=C(c1ccc(C(=O)O)cc1)c1cc2c(cc1C)C(C)(C)CCC2(C)C`, the z-score was 0.216 in assay [1] (setting [21]), -0.242 in assay [1] (setting [22]) and -0.306 in [1] (setting [23]). For the same compound, the activity, negative = inhibition in assay [2] (setting [24]) was -4.04% (inactive); in assay [2] (setting [25]) it was 4.75% (inactive). Besides, the Potency in [4] is 8.91 µM (active). In addition, the Potency result in assay [5], in [20], in assay [6], in assay [7], in assay [8] and in [9] was “inactive” each time. Further, the Potency result in [10], in assay [11], in [12], in [13], in assay [14] and in assay [15] was “inactive” in each case. Besides, the Potency entry in assay [16], in [17], in assay [18] and in [19] was “inactive” in each case.
On to `O=C(O)c1cc(=O)c2c(OCC(O)COc3cccc4oc(C(=O)O)cc(=O)c34)cccc2o1`, for which the z-score is 0.209 in [1] (setting [21]), 0.177 in assay [1] (setting [22]) and -0.326 in assay [1] (setting [23]). The activity, negative = inhibition in [2] (setting [24]) was 8.12% (inactive); in assay [2] (setting [25]), 15.8% (inactive). For the same compound, the Potency result in [3], in assay [4], in [5], in assay [20], in assay [6] and in assay [7] was “inactive” each time. Further, the Potency result in assay [8], in assay [9], in assay [10], in [11], in assay [12] and in assay [13] was “inactive” each time. The Potency result in assay [14], in [15], in assay [16], in assay [17], in [18] and in assay [19] was “inactive” in each case.
As for `Cc1ncc([N+](=O)[O-])n1CC(C)O` (stereo not drawn), the z-score in [1] (setting [21]) was determined as 1.59; in assay [1] (setting [22]) it was 0.687; in assay [1] (setting [23]) it was 1.68. Moreover, the results for the activity, negative = inhibition in assay [2] (setting [24]) and in [2] (setting [25]) were 11.8% (inactive) and 17% (inactive), respectively. Besides, the Potency entry in assay [3], in [4], in [5], in assay [20], in assay [6] and in assay [7] was “inactive” each time. For the same compound, the Potency result in assay [8], in assay [9], in assay [10], in [11], in [12] and in assay [13] was “inactive” in each case. The Potency entry in assay [14], in assay [15], in [16], in assay [17], in assay [18] and in assay [19] was “inactive” throughout.
